Data reported in ChEMBL document CHEMBL3433997, “St. Jude Leishmania screening dataset” (2016).

How the values were obtained:
Assay type in all cases: functional
[1] = target: Solute carrier family 2, facilitated glucose transporter member 1 (Homo sapiens) (UniProt P11166); experiment: ST_JUDE_LEISH: Cytotoxicity at 2uM final concentration against transgenic Leishmania Mexicana promastigotes LmGLUT1 that are glucose transport deficient and complemented with the human glucose transporter GLUT1. Activity is measured by DNA content using SYBR green in vitro
[2] = target: Hexose transporter 1 (Plasmodium falciparum) (UniProt O97467); experiment: ST_JUDE_LEISH: Cytotoxicity at 2uM final concentration against transgenic Leishmania Mexicana promastigotes LmPfHT that are glucose transport deficient and complemented with the Plasmodium falciparum hexose transporter. Activity is measured by DNA content using SYBR green in vitro
[3] = target: Glucose transporter (Leishmania mexicana) (UniProt O61059); experiment: ST_JUDE_LEISH: Cytotoxicity at 2uM final concentration against transgenic Leishmania Mexicana promastigotes LmGT2 that are glucose transport deficient and complemented with the L. Mexicana glucose transporter 2. Activity is measured by DNA content using SYBR green in vitro

Sequence of Solute carrier family 2, facilitated glucose transporter member 1 (Homo sapiens) (P11166 whole entry): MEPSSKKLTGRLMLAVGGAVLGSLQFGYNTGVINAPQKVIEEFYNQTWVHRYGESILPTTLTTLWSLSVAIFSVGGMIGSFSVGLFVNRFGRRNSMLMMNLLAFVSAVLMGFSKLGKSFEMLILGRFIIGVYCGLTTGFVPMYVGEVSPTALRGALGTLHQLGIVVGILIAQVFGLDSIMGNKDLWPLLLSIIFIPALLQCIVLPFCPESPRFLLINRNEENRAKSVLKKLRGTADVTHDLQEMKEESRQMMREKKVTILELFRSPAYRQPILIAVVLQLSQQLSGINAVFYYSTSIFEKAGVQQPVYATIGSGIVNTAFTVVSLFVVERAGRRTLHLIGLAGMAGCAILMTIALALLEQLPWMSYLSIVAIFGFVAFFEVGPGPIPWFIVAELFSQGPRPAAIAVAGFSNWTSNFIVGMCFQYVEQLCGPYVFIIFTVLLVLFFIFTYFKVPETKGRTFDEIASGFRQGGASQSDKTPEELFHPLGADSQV

Row | SMILES | inhibition [1] | inhibition [2] | inhibition [3]
1 | O=C(Nc1cccc(CN2CCCN(Cc3ccc(F)cc3)CC2)c1)c1ccc(Cl)c(Cl)c1 | 4.82% | 4.15% | 0.56%
2 | COc1ccc2cc(C(c3nnnn3CC3CCCO3)N3CCc4ccccc43)c(=O)[nH]c2c1 (stereo not given) | 2.55% | 3.26% | 2.23%
3 | Cc1ccccc1CCNC(=O)c1cnc(N2CCN(c3ccncc3)CC2)c(Cl)c1 | 79% | 81.9% | 84.2%
4 | CN(CCCCN)Cc1ccc(-c2ccc(Cl)cc2)cc1 | 21.7% | 19.1% | 10.5%
5 | COc1cc2nc(N3CCC(CNC(=O)/C=C/c4cccc(C)c4)CC3)nc(N)c2cc1OC | 7.71% | 0.18% | -0.03%
6 | Oc1ccc(CCNCCCCCCNCCc2ccc(Br)cc2)cc1O | 3.51% | 2.35% | 0.85%
7 | CNC(=O)NC1CCN(Cc2c(-c3cccs3)nc3ccccc3c2C(=O)N[C@@H](C)C2CCCCC2)CC1 | -1.53% | 0.94% | -1.52%
8 | Cc1cccc(NC(=O)NC2CCN(CCCCCNC(=O)/C=C/c3ccc(Cl)c(Cl)c3)CC2)c1 | 4.31% | 3.83% | 3.5%
9 | Oc1cccc(Nc2ccnc3cc(-c4nccs4)ccc23)c1 | -0.6% | 12.9% | 16.1%
10 | COc1ccc(-c2cccc(NC(=O)c3ccc(C#N)cc3)c2)cc1CN1CCN(C)CC1 | 16.1% | 14.8% | 11.3%
11 | Cc1ccc(C)c(Cn2ccc3nc(N)nc(N)c32)c1 | 2.05% | 1.94% | -0.67%
12 | Nc1ncc(-c2cn[nH]c2)cc1-c1nc2ccc(Cl)cc2[nH]1 | 2.56% | 3.75% | 3.89%
13 | COc1cccc(CNC(=O)NC2CCN(c3ccnc(Nc4ccc(F)cc4)n3)C2)c1 (stereo not given) | -1.2% | -0.35% | -1.51%
14 | COc1ccc(NC(=O)/C=C/c2ccc(Cl)c(C(F)(F)F)c2)cc1OCCN(C(C)C)C(C)C | 11.7% | 8.04% | 5.51%
15 | O=C(Nc1ccccc1)c1nn(CCCN2CCC(N3CCCC3)CC2)cc1-c1ccc(Cl)c(Cl)c1 | 2.06% | 0.39% | 0.89%
16 | O=C(Nc1ccc(Cl)cc1)NC1CCN(CCCCCNC(=O)C2CC2c2ccc(Cl)c(Cl)c2)CC1 (stereo not given) | 9.93% | 9.43% | 7.34%
17 | Oc1ccc(-c2ccccc2)cc1CN1CCCCC1 | 4.4% | 5.51% | -0.56%
18 | O=[N+]([O-])c1cccc(/C=N/Nc2ccnc3cc(F)ccc23)c1 | 1.98% | 2.39% | 1.01%
19 | CC(C)N(C(=O)CSc1nc2cc(Cl)ccc2c(=O)n1Cc1ccccc1)C(C)C | 0.98% | 2.14% | 0.05%
20 | COc1ccc2nc(C)cc(Nc3ccc(Oc4ccc(Cl)c5ccccc45)c(Cl)c3)c2c1 | 12.8% | 10.2% | 5.43%
21 | CC(C)C1C(O)=C(c2ccc3ccccc3c2)C(=O)N1Cc1ccsc1 (stereo not given) | 4.27% | 5.59% | 2.54%
22 | COC(=O)c1ccc2c(c1)nc(Nc1cccc(F)c1)n2CC(O)c1ccccn1 (stereo not given) | 4.12% | 3.8% | 2.91%
23 | O=C(NC1CCCCCC1)C1CCCN(C(=O)c2ccc(O)c(-c3ccc(Cl)c(Cl)c3)c2)C1 (stereo not given) | 3.16% | 2.31% | 2.57%
24 | CS(=O)(=O)CCNCc1ccc(-c2ccc3c(Nc4ccc(Cl)cc4F)ccnc3c2)o1 | 2.59% | 3.39% | 4.36%
25 | CCOc1cccc(C(=O)Nc2cccc(CN3CCCN(Cc4cccc(O)c4)CC3)c2)c1 | 4.67% | 5.58% | 3.26%

Row | SMILES | inhibition [1] | inhibition [2] | inhibition [3]
26 | CC1(C)NC(N)=NC(=N)N1OCCCOc1cccc(Cl)c1 | 3.04% | 5.38% | 2.82%
27 | Nc1nc(N)c2c(CCc3ccc4ccccc4c3)cccc2n1 | 3.27% | 1.63% | -1.66%
28 | COc1cccc(Nc2nc(Nc3cccc(C#N)c3)cc(C(F)(F)F)n2)c1 | 6.5% | 6.64% | 6.05%
29 | Oc1ccc(CCNCCCCCCNCCCc2ccc(Cl)cc2)cc1O | 2.83% | 4.13% | 4.05%
30 | Cc1nc(-c2ccncc2)sc1C(=O)Nc1ccc(Cl)cc1C(=O)Nc1ccc(Cl)cc1 | 3.13% | 3.01% | 2.19%
31 | Cc1cccc2nc(-c3ccc(-c4cccc(CN5CCCC(O)C5)c4)s3)[nH]c12 (stereo not given) | 3.6% | 4.83% | 2.93%
32 | COc1ccc(-c2cnc(N)nc2N)cc1Cl | 1.93% | 1.5% | 2.06%
33 | Cc1cccc2nc(-c3cccc(-c4cccc(C(=O)NCCc5cn(C)cn5)c4)c3)[nH]c12 | -0.8% | -0.53% | 0.89%
34 | CCCCCOc1ccc(/N=C2\C=C(O)C(=O)c3ccccc32)cc1 | 1.82% | 2.9% | 2.17%
35 | O=C(/C=C/c1ccc(Cl)cc1)NCCCCCN1CCCC(C(=O)Nc2ccc(F)c(Cl)c2)C1 (stereo not given) | 2.06% | 1.34% | 2.38%
36 | CCc1ccc(NC(=O)c2ccc(CN3CCCN(CC4CCCCC4)CC3)cc2)cc1 | 7.57% | 10.3% | 7.64%
37 | Cc1cccc2nc(-c3ccc(-c4ccc(CNCCN5CCNCC5)cc4)s3)[nH]c12 | 2.77% | 3.12% | 3.22%
38 | Cc1noc(C)c1S(=O)(=O)N(C)Cc1ccc(-c2ccc(Cl)cc2)o1 | 1.57% | 1.24% | -2.43%
39 | Cc1cc(NCCC(=O)NCCOc2ccccc2)nc(NCCc2ccc(F)cc2)n1 | 2.06% | 0.98% | -2.75%
40 | CCOC(=O)NOC(C(=O)O)c1ccccc1 (stereo not given) | 2.01% | -0.31% | 0.52%
41 | Cn1cncc1CCN(Cc1ccc(-c2ccc(C(F)(F)F)cc2)cc1)C(=O)Cn1c(CCc2cccc(F)c2F)cc(=O)c2cccnc21 | 1.83% | 2.38% | -0.14%
42 | Nc1ncc(-c2ccc(NC(=O)Nc3cc(C(F)(F)F)ccc3F)cc2)c(N)n1 | -0.9% | 0.23% | 0.6%
43 | OCCNc1nc(Nc2ccccc2)nc2ccccc12 | 8.68% | 7.01% | 2.07%
44 | COc1ccc2nccc([C@@H](O)CN3CCC(NCc4cc5ccc(C#N)cc5[nH]4)CC3)c2c1 | 13.5% | 12.8% | 9.02%
45 | COc1cc2/c(=N/c3ccc(Br)cc3F)nc[nH]c2cc1OCC1CCN(C)CC1 | -0.8% | 2.56% | 0.95%
46 | CCOc1ccc(-c2nonc2NC(=O)c2ccccc2OC)cc1OCC | 3.08% | 2.92% | 0.46%
47 | C[C@H](Cc1ccc(C[C@@H](C)NC[C@H](O)c2cccc(Cl)c2)cc1)NC[C@H](O)COc1ccccc1 | 1.99% | 1.95% | 3.59%
48 | CC1(C)[C@H]2CC[C@@H](CNc3nc(NCC(=O)Nc4ccc5ccccc5c4)nc(N4CCC(N5CCCC5)CC4)n3)[C@@H]1C2 | 0.95% | 2.52% | 2.89%
49 | CC(C)c1ccc(NC(=O)Nc2ccc(CCNCCCc3ccccc3)cc2)cc1 | 0.62% | 0.01% | 0.36%
50 | CNC(=O)/C=C/c1cc(NC(=O)Nc2ccnc3c(Br)cccc23)ccc1OC | 3.51% | 2.22% | 0.98%
